Values joined by “and” are separate entries in the source; they are usually repeats but may differ in a detail not shown here. Identical values can stand only once. About 83,000 compounds went through this panel and 20% of them were active in at least one assay; those are over-represented in the sample as a whole.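 Each cell line was grown in a 96-well plate and treated with one concentration of compound for 48 hours. Values below 10 were considered active.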 Where a structure was tested more than once in an assay, its records may differ in their call. Active and inactive are the calls of the source.

This assay has as its system HL-60(TB) leukemia. The assay can be described thus: NCI-60 one-dose screen, 48 h (100 = growth as untreated, 0 = no growth, -100 = all killed). As to conditions: 10 µM unless noted.
As for `O=C1C=CC[C@H](/C=C/c2ccccc2)O1`, the growth was 13.5% (inactive) and -34.5% (active).

Consider `O=C(Nc1cccc(-n2ccc3c(NC(=O)c4ccccc4)nccc32)c1)c1ccc(Cl)c(C(F)(F)F)c1`, for which the growth was -32.3% (active) and 56.6% (inactive).

Regarding `O=C(O)CCC(=O)Nc1nnc(-c2ccccc2)s1`, the growth was 92.2% (inactive).

On to `O=[N+]([O-])c1ccc2c(N=Nc3ccc4ccccc4c3O)c(O)cc(S(=O)(=O)O)c2c1`, for which the growth is 108% (inactive).

Consider `C/C(=N\O)c1ccc(NC(=O)CSc2nnc(-c3ccccc3)n2-c2ccccc2)cc1`, for which the growth was 90.4% (inactive).

As to `NCCCCCC(=O)O`, the growth was 114% (inactive) and 92.6% (inactive) and 77.6% (inactive).

Consider `COc1ccc(OC)c(/C=C2\Oc3cc(OCCN4CCC(Cc5ccccc5)CC4)ccc3C2=O)c1`, for which the growth was 98.2% (inactive).

Turning to `CCN(CC)S(=O)(=O)c1cccc(-c2ccc3c(NC(=O)C4CC4)n[nH]c3c2)c1`, the growth was 10.3% [6.25 µM] (inactive).

As for `Cc1cc(CCNC=O)c(C)c2c1sc1ccccc12`, the growth was 91.9% (inactive).

`CC(=O)N1N=C(c2cccc(Nc3ccncc3)c2)CC1c1ccccc1` (stereo not given): the growth is 78.9% (inactive).

`Cc1ccccc1NC(=O)c1sc2nc(C)c(C(=O)/C=C/c3ccccc3)cc2c1N`: the growth is 8.8% (active).

As to `CC(C)N(CCOc1cccc(-c2nc3sccn3c2-c2ccnc(S(C)(=O)=O)n2)c1)C(C)C`, the growth is 80.8% (inactive).

Turning to `CCN(CC)CC(=O)Nc1c(C)cc(C(=O)NN)cc1C`, the growth is 65.2% (inactive).

On to `O=C1c2ccccc2C(=O)c2c1ccc(C(Br)Br)c2Cl`, for which the growth is -9.24% (active).

`O=C(O)c1ccc(CNS(=O)(=O)c2ccc3ccccc3c2)cc1`: the growth was 68.1% (inactive).

`COc1c(B(O)O)cccc1-c1nc2ccc3n[nH]c(F)c3c2c2c1CCCC2`: the growth was 20% (inactive).

As for `Cc1ccc(N)cc1S(=O)(=O)O`, the growth was 92.7% (inactive) and 111% (inactive).

As to `O=C(COc1ccc(/C=C2\Oc3ccccc3C2=O)cc1)Nc1nc2c(s1)CCCC2`, the growth was -72.2% (active).

On to `OC(c1cc(-c2ccc(C(F)(F)F)cc2)nc(C(F)(F)F)c1)C1CCCCN1` (stereo not given), for which the growth is -47.6% (active) and -72.8% (active) and 36.6% (inactive).

In the case of `N#CC1C(=O)c2ccccc2C1c1ccccc1` (stereo not given), the growth is 108% (inactive) and 103% (inactive).

Consider `Cc1ccc(Nc2ccc(Nc3ccc(C)cc3S(=O)(=O)O)c3c2C(=O)c2ccccc2C3=O)c(S(=O)(=O)O)c1`, for which the growth is 99.4% (inactive).

In the case of `Fc1ccc(-n2cc(COc3ncnc4sc5c(c34)CCCC5)nn2)cc1Cl`, the growth is 101% (inactive).

In the case of `Cc1cc(C)c2c(c1)N(C)c1ncnc(-n3cnc4cc(C)ccc43)c1CC2C` (stereo not given), the growth is 11.1% (inactive).

On to `C=CCc1cc(OC)c(O)c(OC)c1`, for which the growth is 109% (inactive).

In the case of `NC1(c2ccc(-c3nc4ccn5c(=O)[nH]nc5c4cc3-c3ccccc3)cc2)CCC1`, the growth is 50.1% (inactive).

As to `COC(=S)SCN(CSC(=S)OC)c1ccc(Cl)cc1`, the growth was 90.4% (inactive).

With `O=C(Nc1ccc(Oc2cccc(Cl)c2)c(Cl)c1)c1cnccn1`, the growth is 1.5% (active).

As for `COc1cc(NC(=O)CCSc2nc3ccccc3c(=O)n2CCc2ccccn2)cc(OC)c1OC`, the growth is 99.1% (inactive).

As to `CCCCCCCCCCCCNC(=O)[C@H]1CSC(c2ccsc2)N1` (stereo not given in full), the growth was -12.6% (active).

In the case of `COc1ccc(-c2nn(-c3ccc(Cl)cc3)cc2-c2nc3ccccc3[nH]2)cc1`, the growth is 114% (inactive).

For `COc1ccc(-c2ccc(-c3ccc(C(=N)N)c(F)c3)s2)cc1`, the growth was -79.4% (active).

For `Cn1c(O)c(C=NCCN=Cc2c(O)n(C)c(=O)n(C)c2=O)c(=O)n(C)c1=O`, the growth was -60% (active).

Turning to `CC(=O)N1N=C(c2ccc(C(F)(F)F)cc2)CC1c1ccc2c(c1)OCO2` (stereo not given), the growth was 95.6% (inactive).

With `COc1cc(-c2c3c(nc4c2c(C)nn4-c2ccccc2)-c2ccccc2C(=O)C3=O)cc(OC)c1OC`, the growth was 68.8% (inactive).

With `O=C1c2c(O)ccc(O)c2C(=O)c2c(NCCNCCO)ccc(NCCNCCO)c21`, the growth was -28.5% (active) and -59.5% (active).

Take `COc1ccc(-c2cc(C(=O)N=Nc3c(O)[nH]c4ccccc34)no2)cc1`: the growth was 91.8% (inactive).

For the compound `COc1ccc(C2=CC(c3cc(OC)c(OC)c(OC)c3)NC(=O)N2)cc1OC` (stereo not given), the growth is 2.95% (active).

With `ON1CCCC1`, the growth was 82.3% (inactive).

On to `O=Cc1ccc([N+](=O)[O-])s1`, for which the growth is 81.9% (inactive).

Turning to `c1ccc(-c2nc(N3CCNCC3)c3nc(-c4ccccc4)oc3n2)cc1`, the growth was -49.6% (active).

For the origin of these results see PubChem BioAssay (NCI).
